Screening data (PubChem)
Rows were chosen to be rich in hits. Some 19% of all compounds tested hit in one or more screens of this group.
SARS PLpro yeast: SARS-CoV PLP inhibition in yeast; S. cerevisiae expressing SARS-CoV PLpro, growth rescue; Potency, µM (titrated, usually from 32.9 µM), actives largely listed as activators; 330,000 tested, 0.19% active; calls by dose curve; also: nearly all actives have a fitted effect of over 55% in size
Shiga inhibitor: blocks Shiga toxin action in Vero cells. Vero cells, Shiga toxin protein synthesis inhibition reporter. inhibition, % at 38.7 µM. 290,000 tested, 9.2% active; in the data active = inhibition mostly above about 28%, no sharp cut-off; inactive = mostly below about 43%
Pf growth 96h: inhibits malaria parasite growth, 96 h; P. falciparum luciferase reporter growth, 96 h; Potency, µM (highest dose often 28.7 µM), usual class: inhibitors; 320,000 tested, 6.9% active; AID 504834
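Delayed-death screen, second-generation endpoint: infected erythrocytes, 2% hematocrit, 0.05% parasitemia final; 96 hours at 37 C, 5% CO2; luciferase detection reagent; luminescence decrease equals reduced growth.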
AMA1 RON2 block: disrupts binding of P. falciparum AMA1 to RON2. AlphaScreen AMA1-biotinylated RON2 peptide binding. Potency, µM (top dose mostly 58.2 µM), hits mostly inhibitors. 360,000 tested, 0.2% active; also: nearly all actives have a fitted effect of over 45% in size
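AMA1 (3D7) with his tag at 25 nM final met compounds first, then biotinylated RON2 peptide at 25 nM; detection used donor plus acceptor beads, 10 µg/mL apiece, read by AlphaScreen after 30 min at room temperature.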
Pf growth 48h: P. falciparum growth inhibition at 48 hours (one generation); P. falciparum luciferase growth in erythrocytes, 48 h; Potency, µM (titrated, usually from 28.7 µM), usual class: inhibitors; 310,000 tested, 5.9% active; AID 504832
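A one-generation exposure of luciferase-tagged malaria parasites in RPMI 1640/Albumax erythrocyte culture, 37 C and 5% CO2. Inhibition is inferred from decreased luminescence after adding detection reagent.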
Cycloheximide cs: counter-screen for Shiga toxin inhibitors: cycloheximide protein synthesis inhibition. cell reporter, cycloheximide protein synthesis inhibition counterscreen. AID 2314. 300,000 tested, 12% active. max response, %; in the data active = max response mostly above about 13%, no sharp cut-off; inactive = mostly below about 14%; also: read at 38.3 µM for the half of the compounds with a filed dose
Hits are given with their value; – = inactive; ? = inconclusive; · = not tested or not shown; [ ] = dose if it differs, or a comment. Unless noted, calls follow the shape of the dose curve; as a rule, active = well fitted curve in the direction sought with a large enough effect; inconclusive = small, poorly fitted or top-dose-only effect, or another doubt; inactive = no such curve, though single readings can be large; an effect the other way counts as inactive or inconclusive.

SMILES | SARS PLpro yeast | Shiga inhibitor | Pf growth 96h | AMA1 RON2 block | Pf growth 48h | Cycloheximide cs
COCCn1c(Sc2nc(C)cs2)nc2c1c(=O)[nH]c(=O)n2C | – | – | 13µM | – | – | –
CCOC(=O)CNc1nc(Cl)nc(N2CCCCC2)n1 | – | – | – | – | – | 12.3
Cc1cc(Br)c(NC(=O)CN2CC=C(c3ccccc3)CC2)c(Br)c1 | – | – | ? | – | – | –
COCCNC(=O)/C(C#N)=C/c1ccc(OC(=O)c2cccs2)c(OC)c1 | – | – | – | – | – | –
N#C/C(=C/c1ccccc1)C(=O)NCc1ccccc1 | – | – | – | – | – | –
O=C(N/N=C/c1ccco1)c1cc(-c2ccc(Cl)cc2)n[nH]1 | – | – | – | – | – | –
Cc1ccc2nc(-c3cccc(SC4CCCCC4)c3)c(NC3CCCCC3)n2c1 | – | · | · | – | · | ·
Cc1ccnc(NC(=O)c2ccc([N+](=O)[O-])o2)c1 | – | 133 | ? | – | – | 68
O=C(COC(=O)c1ccccc1Nc1ccc(SC(F)F)cc1)NC1CC1 | – | 75 | – | – | ? | 73
Clc1ccc(-c2nc(Cc3ccccc3)no2)cc1 | – | – | ? | – | · | 31
COC(=O)C1=C(c2ccc(F)cc2OCc2ccccc2)C[C@@H]2CC[C@H]1N2C(=O)N1CCOCC1 | – | · | ? | – | 6.57µM | ·
CC1(C)OC(=O)C(=Cc2ccc(-c3ccc(Cl)c(C(=O)O)c3)o2)C(=O)O1 | – | – | ? | – | 15µM | –
COc1ccc(Oc2c(Cl)cnn(-c3ccc(F)cc3)c2=O)cc1 | – | – | – | – | – | –
O=C(Nc1ccc(C(=O)NC2CCCCC2)cc1)c1cncc(Br)c1 | – | – | – | – | – | –
CCCCNC(=O)N(C)c1nc2ccccc2s1 | – | 68 | – | – | – | 50
Cc1cccc(OCCCC(=O)NNC(=O)CCN2CCN(c3ccccc3)CC2)c1 | – | · | – | – | ? | ·
COc1ccc(-c2cc(O)cc(O)c2)cc1 | – | 50 | · | – | – | 33
CCN(CCCNC(=O)c1cn(CC)c2ccc(S(=O)(=O)N(C)C)cc2c1=O)c1cccc(C)c1 | – | – | – | – | ? | –
O=c1c2ccccc2nc(SCc2ccccc2)n1Cc1ccco1 | – | – | – | – | ? | 36
c1ccc(CCCNc2ncnc3nc[nH]c23)cc1 | – | – | ? | – | – | 27
CCn1c(C(=O)NC(C)c2ccc3c(c2)OCCO3)cc2sccc21 (stereo not drawn) | – | – | – | ? | · | –
CC(=O)N1[C@H](Cc2ccccc2)C=C[C@]1(C)C(=O)NCc1ccccn1 | – | – | – | – | – | –
O=C(Nc1cc(C(F)(F)F)cc(C(F)(F)F)c1)[C@H]1O[C@@H](n2ccc(=O)[nH]c2=O)[C@H](O)[C@@H]1O | · | · | · | – | · | ·
Cc1cccc(Nc2ccccc2C(=O)OCC(=O)NCc2ccco2)c1C | – | – | 12µM | – | ? | –
C(=N\Nc1nc(-c2ccccc2)cs1)/c1cccs1 | ? | 105.1 | ? | – | – | 67.8
SMILES | SARS PLpro yeast | Shiga inhibitor | Pf growth 96h | AMA1 RON2 block | Pf growth 48h | Cycloheximide cs
CCOC(=O)c1c(NC(=O)OC)sc(C(=O)N(CC)CC)c1C | – | – | ? | – | 5.86µM | –
COc1ccc(CN2CCc3c([nH]c4ccccc34)C2)c(OC)c1C | – | – | ? | ? | ? | –
Cc1cccc(NC(=S)NC(NC(=O)c2ccco2)C(Cl)(Cl)Cl)c1 (stereo not drawn) | – | – | · | – | 13.1µM | –
CC1(Cc2ccc(C(F)(F)F)o2)C(=O)Nc2cc(-c3ccc(F)cc3F)ccc21 (stereo not drawn) | · | · | · | – | · | ·
Clc1ccc(-n2cc(-c3ccc(Br)cc3)[n+]3c2CCCCC3)cc1 | – | – | ? | – | ? | –
O=C(c1ccccc1)N(Nc1ccccc1)c1ccccc1 | – | – | – | ? | – | –
C[C@@H]1CN([C@H](C)CO)S(=O)(=O)c2ccc(Br)cc2O[C@H]1CN(C)C(=O)Cc1ccccn1 | · | · | · | – | · | ·
O=C(CCl)N(c1ccc(Cl)cc1)c1c[nH]c2ccccc12 | – | – | · | – | 2.3µM | –
Cc1ccccc1-c1nc(Cc2ccccc2)no1 | – | 69 | ? | – | – | 51
CNc1nc(-c2c[nH]c3ccccc23)cs1 | – | – | ? | ? | · | –
COc1ccc(Cn2c(N)c(C(=O)NCc3ccco3)c3nc4ccccc4nc32)cc1OC | – | – | 3.7µM | – | ? | –
CCOC(=O)CSc1nc2ccccc2c(=O)n1Cc1ccco1 | – | – | – | – | – | –
CC(=O)Nc1ccc(S(=O)(=O)N(C)c2ccc(O)cc2)cc1 | – | – | – | – | – | –
COCCNC(=O)c1cc2sc3ccccc3c2s1 | – | 89 | – | – | – | 58
Cc1ccc(NC(=O)C2Cc3ccccc3O/C2=N\O)cc1C (stereo not drawn) | – | 73.9 | – | – | – | 49.2
CCOC(=O)c1c(-c2ccc(-c3ccccc3)cc2)csc1NC(=O)CNCCN(C)C | – | – | ? | – | · | –
C=CCNC(=O)COCc1cc(-c2ccc3c(c2)OCO3)on1 | – | 39 | – | – | – | 27
C=C(C)Cn1c(SCCN2CCOCC2)nc2c1c(=O)[nH]c(=O)n2C | – | – | – | – | – | –
COc1cc(NS(=O)(=O)c2ccc3[nH]c(=O)oc3c2)cc(OC)c1 | – | – | – | – | – | –
COc1ccc(CCN2C(=O)N[C@@H](C(C)C)C2=O)cc1 | – | – | – | – | – | –
CCCCOC(=O)Cn1c(=O)c2c(nc(Br)n2Cc2ccccc2)n(C)c1=O | – | – | ? | – | 9.3µM | –
CCN(CC(=O)NCc1ccc(Cl)cc1)C(=O)CSCC(=O)Nc1cccc(C)c1 | – | – | – | – | – | –
Nc1nonc1-n1nnc(C(=O)N/N=C/c2cccc(F)c2)c1-c1ccc2c(c1)OCO2 | – | – | 0.066µM | – | 0.12µM | –
Cc1cccc(C)c1NCc1n[nH]c(=S)n1-c1ccccc1 | – | – | – | – | – | –
O=C1/C(=C/c2cc3c(cc2Cl)OCO3)N2CCC1CC2 | – | – | – | · | – | –
Cc1ccc(-n2nc(C)cc2NC(=O)COc2cc(C)cc3oc(=O)c4c(c23)CCC4)cc1 | – | – | 9.28µM | – | ? | –
CC(C)(C)OC(=O)NCCCCCNC(=O)c1[nH]cnc1C(=O)Nc1ccc(Cl)cc1 | – | · | ? | – | 10.4µM | ·
Cc1ccc(CN2CCSc3ccc(C(=O)NCCCN4CCN(C)CC4)cc32)cc1 | – | – | ? | – | 14.7µM | –
